Several values for one entry are separate records, joined by “and”; a condition that tells them apart may be missing. Equal values may be shown once. Inconclusive results are not listed. Entries that show only a call come without a potency. Activity calls are given as the source filed them. The call rests on the fitted dose curve; in most records, active means well fitted cell-killing curve with a large enough effect; inconclusive means small, poorly fitted or top-dose-only effect, or effect the other way; inactive means flat fitted curve, though single readings scatter.
system: CAOV3; experiment: Primary qHTS to identify gynecologic anti-cancer compounds using libraries of approved drugs and bioactive compounds (AID 1345084); conditions: Gynecologic cancer cell panel viability, ATPlite luminescence, 48 h; series mostly up to 57.5 µM; further: nearly all actives have a fitted effect of over 55% in size
Description: National Center for Advancing Translational Sciences [NCATS] Assay Overview: Chemotherapeutic drug responses vary from cancer to cancer and from patient to patient. These variations could be caused by a number of factors including patient genomic background, tumor mutations, tumor heterogeneity, and aspects of drug treatment. Chemotherapeutic drug resistance is also a common issue and can lead to ineffective treatment and patient death. Here we have profiled the cell killing effects of thousands of compounds to characterize the responses in three gynecological cancers, identify cancer-selective compounds, and understand the diversity of responses to these compounds from pan-cancer suppressors to single cell line selective compounds. In this assay, we screened a 7,914 compound drug library that included approved drug and bioactive compounds in six ovarian, three cervical, and […] placental cancer cell lines using the ATPlite assay for cell viability. […] The cervical cancer cell lines included HeLa, Ca Ski, and C-33 A. The placental cancer cell lines included JEG-3. HEK 293T cells were used as the control cell line to determine the selectivity index. ATPlite is a luminescence based assay reliant on the conversion of a luciferase substrate to light in the presence of ATP. As a cytotoxic compound will suppress growth and decrease the number of cells, the concentration of ATP will decrease, and less light signal will be detected in the well.
Assay Protocol Summary: 1,000 cells in 4 uL of media were dispensed into white, solid bottom 1536-well plates using a Multidrop Combi (Thermo Scientific). The Assay plates were incubated for 16 hours at 37 C with 5% CO2 in assay plates, followed by the addition of 23 nL of DMSO or drug dissolved in DMSO. Each compound was assayed in five concentrations (0.092, 0.46, 2.3, 11.5, and 57.5 uM), using the automated Wako 1536 Pin Tool workstation and incubated at 37 C with 5% CO2 48 hours. 4 uL of ATPlite, the ATP monitoring reagent, was then added to the each well of the assay plates using the Multidrop Combi reagent dispenser followed by incubation for 15 minutes at room temperature. The resulting luminescence was measured using the ViewLux plate reader.
Potency means the concentration at half of the fitted maximal effect.

Structure (SMILES)	Potency	activity change, negative = cytotoxicity
CCn1cc(-c2ccnc3[nH]c(-c4cccc(CN(C)C)c4)cc23)c(-c2ccc(NC(=O)N(C)C)cc2)n1	inactive	–
O=C(Nc1cc(C(F)(F)F)cc(C(F)(F)F)c1)c1cc(Cl)ccc1O	8.91 µM (active)	–
Cc1cnc(-c2cnc(NCCNc3ccc(C#N)cn3)nc2-c2ccc(Cl)cc2Cl)[nH]1	inactive	–
COc1cccc2nc(-c3cccs3)nc(NN3C(=O)C=C(C)C3=O)c12	15.8 µM (active)	–
CC(=O)Nc1nc(C)c(-c2ccc(Cl)c(S(=O)(=O)NCCO)c2)s1	14.1 µM (active)	–
C=CC(=O)Nc1cc2c(Nc3ccc(F)c(Cl)c3)ncnc2cc1OCCCN1CCOCC1	10 µM (active)	–
COc1cc2c(Oc3ccc(-c4cnc(Nc5ccc(F)cc5)n(C)c4=O)cc3F)ccnc2cc1OCCCN1CCOCC1	inactive	–
CCNC(=O)Nc1ccc2ncc(Nc3ccc(C)cc3)nc2n1	inactive	–
O=C1CCC[C@@H]2[C@H]3CCC[N+]4([O-])CCC[C@@H](CN12)[C@@H]34 (stereo not given in full)	inactive	–
C[C@]1(CO)CN(c2cc(C(=O)Nc3ccc4c(c3)-c3c(c(C(N)=O)nn3-c3ccc(F)cc3)CC4)c(Cl)cn2)C[C@@]1(C)CO	inactive	–
CS(=O)(=O)N1CCN(Cc2cc3nc(-c4cccc5[nH]ncc45)nc(N4CCOCC4)c3s2)CC1	inactive	–
CN(C)c1nc(Cc2ccc(NC(=O)c3ccc4ccccc4c3)cc2)nc(Cl)c1CC(=O)O	inactive	–
CS(=O)(=O)c1ccc(-c2cnc(N)c(C(=O)Nc3ccccc3)n2)cc1	inactive	–
OCc1ccc(-c2ccc(-c3ccc(CO)s3)o2)s1	0.199 µM (active)	–
C[C@]12CC[C@H](O)CC1=CCC1C2CC[C@]2(C)C(n3cnc4ccccc43)=CCC12 (stereo not given in full)	inactive	–
NC(=O)c1cccc2cn(-c3ccc([C@@H]4CCCNC4)cc3)nc12	inactive	–
COc1cc2c(Oc3ccc(NC(=O)C4(C(=O)Nc5ccc(F)cc5)CC4)cc3F)ccnc2cc1OCCCN1CCOCC1	10 µM (active)	–
CCOc1ccccc1OCCNC(C)Cc1ccc(OC)c(S(N)(=O)=O)c1 (stereo not given)	inactive	–
CC1(O)CC(c2nc(-c3ccc4ccc(-c5ccccc5)nc4c3)c3c(N)nccn23)C1 (stereo not given)	inactive	–
Clc1ccc2ncc(-c3cccc(NC4CNC4)n3)n2c1	inactive	–

Structure (SMILES)	Potency	activity change, negative = cytotoxicity
Cc1ccc(C(=O)Nc2cccc(C(F)(F)F)c2)cc1-c1ccc2nc(NCCN3CCOCC3)ncc2c1	22.4 µM (active)	–
NCC(=O)Nc1ccc(-n2nc(C(F)(F)F)cc2-c2ccc3c(ccc4ccccc43)c2)cc1	inactive	–
CCCn1c(=O)c2[nH]c(-c3cnn(Cc4cccc(C(F)(F)F)c4)c3)nc2n(CC)c1=O	inactive	–
Nc1ccccc1NC(=O)c1ccc(CNC(=O)OCc2cccnc2)cc1	inactive	–
COc1c(OCCCN2CCOCC2)ccc2c3n(c(=NC(=O)c4cnc(N)nc4)nc12)CCN3	–	-27.2% [at 11.6 µM] (inactive)
C=CC(=O)Nc1cccc(Oc2nc(Nc3ccc(N4CCN(C)CC4)cc3)ncc2Cl)c1	7.94 µM (active)	–
C[C@@H](Oc1cc(-c2cnn(C3CCNCC3)c2)cnc1N)c1c(Cl)ccc(F)c1Cl	11.2 µM (active) and 12.6 µM (active)	–
Cn1c(CNc2ccc(C(=N)N)cc2)nc2cc(C(=O)N(CCC(=O)O)c3ccccn3)ccc21	inactive	–
NC(=O)Nc1cc(-c2cccc(F)c2)sc1C(=O)N[C@H]1CCCNC1	1.58 µM (active)	–
CC(C)c1noc(N2CCC(COc3ccc(-c4ccc(S(C)(=O)=O)cc4)nc3)CC2)n1	inactive	–
COc1ccc2c(c1)CC[C@@H](CN(C)CC(=O)O)[C@H]2c1ccccc1	inactive	–
Cc1cc(Nc2ncnc3ccc(-c4ccc(CNCCS(C)(=O)=O)o4)cc23)ccc1Oc1ccn2ncnc2c1	inactive	–
COc1ccc(-n2nc(C(N)=O)c3c2C(=O)N(c2ccc(N4CCCCC4=O)cc2)CC3)cc1	inactive	–
Cc1cc(Nc2cc(CN3CCOCC3)c3nc(C)c(Cc4ccc(Cl)cc4F)n3n2)n[nH]1	inactive	–
CC[C@@]1(O)C(=O)OCc2c1cc1n(c2=O)Cc2cc3cc(O)ccc3nc2-1	0.355 µM (active)	–
COc1cc2c(NC3CCN(C(C)C)CC3)nc(C3CCCCC3)nc2cc1OCCCN1CCCC1	6.31 µM (active)	–
CC(C)c1cc(C(=O)N2Cc3ccc(CN4CCN(C)CC4)cc3C2)c(O)cc1O	3.98 µM (active)	–
CCc1cc2c(cc1N1CCC(N3CCOCC3)CC1)C(C)(C)c1[nH]c3cc(C#N)ccc3c1C2=O	inactive	–
Nc1nc(NCCNc2ncc(-n3ccnc3)c(-c3ccc(Cl)cc3Cl)n2)ccc1[N+](=O)[O-]	inactive	–
CC(=O)SC[C@@H](C)C(=O)N1CCC[C@H]1C(=O)N[C@@H](Cc1ccccc1)C(=O)O	inactive	–

From PubChem BioAssay (NCATS)
